This test concerns the target Nonstructural protein 3 (Zika virus) (UniProt A0A024AXB9).
[1] abbreviates: PRVABC59, Concentration 15.0 uM, Number of replicates 1.0.
The mark [2] stands for this setting: PRVABC59, Concentration 50.0 uM, Number of replicates 1.0.

About 160 (5.9%) of roughly 2,700 compounds showed an effect of 50% or more. This is one part of a sample in which strong results are shown more often than they occur.

Sequence of Nonstructural protein 3 (Zika virus) (A0A024AXB9 as listed by the source): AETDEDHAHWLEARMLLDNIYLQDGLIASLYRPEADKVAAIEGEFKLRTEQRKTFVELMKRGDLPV

For `CN(C(=O)c1cc(Cl)ccc1NS(=O)(=O)c1ccc(Oc2ccccc2Cl)cc1)[C@H]1CS(=O)(=O)C[C@@H]1O`, under setting [1], the inhibition turned out to be 1.21%.

As to `Cc1cc(CO)c2cccc(C[C@H](NC(=O)c3cc(C(=O)O)[nH]n3)C(=O)O)c2n1`, the inhibition (PRVABC59, Concentration 49.95 uM, Number of replicates 2.0, Standard deviation 1.6911148062176817 %) worked out at 1.37% and the inhibition (PRVABC59, Concentration 99.9 uM, Number of replicates 2.0, Standard deviation 1.9620942703325182 %) turned out to be 8.92%.

With `O=Cc1ccc(N2CCC(C(=O)Nc3ccc(C(F)(F)F)cc3[N+](=O)[O-])CC2)cc1`, the inhibition under setting [2] amounted to 22.3%.

`O=C(c1cc(Cl)ccc1NS(=O)(=O)c1ccc(Oc2ccccc2Cl)cc1)N1CCC(c2nc3ccccc3[nH]2)CC1`: the inhibition under setting [1] turned out to be 20.5%.

For the compound `Cc1cc(CO)c2cccc(Cc3cccc(C(=O)Nc4cccc(C(N)=O)c4)c3)c2n1`, the inhibition reads like this: (PRVABC59, Concentration 49.95 uM, Number of replicates 2.0, Standard deviation 0.1992514179713741 %) -3.36%; (PRVABC59, Concentration 99.9 uM, Number of replicates 2.0, Standard deviation 0.4299637092619174 %) -0.56%.

Regarding `Cc1cc(CO)c2cccc(Cc3cccc(C(=O)Nc4nonc4C(N)=O)c3)c2n1`, the inhibition runs as follows: (PRVABC59, Concentration 49.95 uM, Number of replicates 2.0, Standard deviation 1.609742570683987 %) 20.1%; (PRVABC59, Concentration 99.9 uM, Number of replicates 2.0, Standard deviation 0.8074931564941592 %) 55.3%.

Regarding `Cc1cc(CO)c2cccc(Cc3cccc(C(=O)NCC(N)=O)c3)c2n1`, the inhibition was -5.74% (PRVABC59, Concentration 49.95 uM, Number of replicates 2.0, Standard deviation 1.0591786257609663 %) and -1.72% (PRVABC59, Concentration 99.9 uM, Number of replicates 2.0, Standard deviation 0.9490662751035868 %).

Regarding `Cc1cc(CO)c2cccc(CC(=O)Nc3ccc(C(=O)O)o3)c2n1`, the inhibition came to 42.9% (PRVABC59, Concentration 49.95 uM, Number of replicates 2.0, Standard deviation 1.3790313962849292 %) and 40.6% (PRVABC59, Concentration 99.9 uM, Number of replicates 2.0, Standard deviation 0.49288480262410383 %).

With `Cc1cc(CO)c2cccc(CC(=O)N[C@@H](CCC(N)=O)C(=O)O)c2n1`, the inhibition came out at 69.6% (PRVABC59, Concentration 49.95 uM, Number of replicates 2.0, Standard deviation 0.13741625923449508 %) and 81.6% (PRVABC59, Concentration 99.9 uM, Number of replicates 2.0, Standard deviation 0.11197439842459092 %).

`Cc1cc(CO)c2cccc(Cc3cccc(C(=O)N[C@@H](CCC(N)=O)C(=O)O)c3)c2n1`: the inhibition was 14.4% (PRVABC59, Concentration 49.95 uM, Number of replicates 2.0, Standard deviation 1.9977585963676485 %) and 36% (PRVABC59, Concentration 99.9 uM, Number of replicates 2.0, Standard deviation 0.9280938346971718 %).

With `Cc1cc(CO)c2cccc(Cc3ccccc3C(=O)Nc3cccc(C(N)=O)c3)c2n1`, the inhibition (PRVABC59, Concentration 49.95 uM, Number of replicates 2.0, Standard deviation 0.5610502494199251 %) is -2.71% and the inhibition (PRVABC59, Concentration 99.9 uM, Number of replicates 2.0, Standard deviation 0.1363299663609753 %) was determined as 0.693%.

As for `Cc1cc(CO)c2cccc(CC(=O)Nc3nonc3C(N)=O)c2n1`, the inhibition reads like this: (PRVABC59, Concentration 49.95 uM, Number of replicates 2.0, Standard deviation 0.05598719921229546 %) 82%; (PRVABC59, Concentration 99.9 uM, Number of replicates 2.0, Standard deviation 1.0790078750483718 %) 86.1%.

With `Cc1cc(CO)c2cccc(CC(=O)Nc3cccc(C(N)=O)c3)c2n1`, the inhibition by setting is: (PRVABC59, Concentration 49.95 uM, Number of replicates 2.0, Standard deviation 0.035627236808440856 %) 58.9%; (PRVABC59, Concentration 99.9 uM, Number of replicates 2.0, Standard deviation 0.025447255606513557 %) 72.8%.

Turning to `Cc1cc(CO)c2cccc(Cc3ccccc3C(=O)N[C@@H](CCC(N)=O)C(=O)O)c2n1`, the inhibition by setting is: (PRVABC59, Concentration 49.95 uM, Number of replicates 2.0, Standard deviation 1.0696657731948411 %) -4.71%; (PRVABC59, Concentration 99.9 uM, Number of replicates 2.0, Standard deviation 0.7655451252044032 %) 0.649%.

For `Cc1cc(CO)c2cccc(Nc3nonc3C(N)=O)c2n1`, the inhibition is, setting by setting: (PRVABC59, Concentration 49.95 uM, Number of replicates 2.0, Standard deviation 1.4175935710362748 %) 4.15%; (PRVABC59, Concentration 99.9 uM, Number of replicates 2.0, Standard deviation 2.0633301575187155 %) 4.07%.

As to `Cc1cc(CO)c2cccc(Cc3ccccc3C(=O)Nc3nonc3C(N)=O)c2n1`, the inhibition reads like this: (PRVABC59, Concentration 49.95 uM, Number of replicates 2.0, Standard deviation 0.12584307180819165 %) -4.45%; (PRVABC59, Concentration 99.9 uM, Number of replicates 2.0, Standard deviation 0.39850300453014226 %) -1.53%.

As for `O=C(Nc1nc2[nH]cnc2c(=O)[nH]1)c1cc(Cl)ccc1NS(=O)(=O)c1ccc(Oc2ccccc2Cl)cc1`, the inhibition under setting [1] was found to be 21.9%.

With `CN(C)Cc1ccc(NCc2ccc(N3CCN(C)CC3)cc2)nc1`, the inhibition is, setting by setting: (PRVABC59, Concentration 49.5 uM, Number of replicates 2.0, Standard deviation 0.4640657991367188 %) -2.39%; (PRVABC59, Concentration 99.01 uM, Number of replicates 2.0, Standard deviation 0.7284754441158133 %) -1.05%; (PRVABC59, Concentration 198.0 uM, Number of replicates 2.0, Standard deviation 0.8166119221974307 %) 1.21%.

In the case of `O=Cc1ccc(N2CCC(C(=O)Nc3c(Cl)cccc3[N+](=O)[O-])CC2)cc1`, the inhibition under setting [2] came out at 21.7%.

On to `CN1CCN(c2ccc(CNS(=O)(=O)c3ccc(C(N)=O)cc3)cc2)CC1`, for which the inhibition is, setting by setting: (PRVABC59, Concentration 49.5 uM, Number of replicates 2.0, Standard deviation 3.1298940912505486 %) -2.93%; (PRVABC59, Concentration 99.01 uM, Number of replicates 2.0, Standard deviation 2.0491409994990377 %) -9.18%.

In the case of `CC(C)N(Cc1cnn(C)c1)C(=O)c1cc(Cl)ccc1NS(=O)(=O)c1ccc(Oc2ccccc2Cl)cc1`, the inhibition under setting [1] was 21.9%.

On to `CN(C(=O)c1cc(Cl)ccc1NS(=O)(=O)c1ccc(Oc2ccccc2Cl)cc1)[C@H]1CCN(Cc2ccccc2)C1`, for which, under setting [1], the inhibition was found to be 18.4%.

Take `CCc1cccc2[nH]c(C(=O)N3C[C@H](n4cc(CO)nn4)CCC3(C)C)cc12`: the inhibition (PRVABC59, Concentration 49.5 uM, Number of replicates 2.0, Standard deviation 1.345657751466366 %) worked out at 1.61%; the inhibition (PRVABC59, Concentration 99.01 uM, Number of replicates 2.0, Standard deviation 0.921351350459793 %) came out at 4.33%; the inhibition (PRVABC59, Concentration 198.0 uM, Number of replicates 2.0, Standard deviation 1.6164058188461652 %) is 5.38%.

With `O=C(NCC[C@H](O)c1ccccc1)c1cc(Cl)ccc1NS(=O)(=O)c1ccc(Oc2ccccc2Cl)cc1`, under setting [1], the inhibition is 38.9%.

As for `COc1ccc(S(=O)(=O)N[C@H]2CC[C@H](C(=O)Nc3nc4ccccc4s3)CC2)cc1`, the inhibition by setting is: (PRVABC59, Concentration 49.5 uM, Number of replicates 2.0, Standard deviation 1.516279405300169 %) 4.79%; (PRVABC59, Concentration 99.01 uM, Number of replicates 2.0, Standard deviation 2.0429029287446374 %) 5.82%; (PRVABC59, Concentration 198.0 uM, Number of replicates 2.0, Standard deviation 2.7145967477005732 %) 5.18%.

Turning to `O=Cc1ccc(N2CCC(C(=O)N3CCC[C@H]3c3cccc(F)c3)CC2)cc1`, the inhibition under setting [2] was 24.6%.

With `Cc1cc(CO)c2cccc(NC(=O)C3CC(N)C3)c2n1` (stereo not drawn), the inhibition is, setting by setting: (PRVABC59, Concentration 49.95 uM, Number of replicates 2.0, Standard deviation 0.17303270644971713 %) 56.1%; (PRVABC59, Concentration 99.9 uM, Number of replicates 2.0, Standard deviation 0.6659229038704304 %) 84.7%.

Take `Cc1cc(CO)c2cccc(NC(=O)[C@@H]3CCCC[C@H]3C(=O)O)c2n1`: the inhibition reads like this: (PRVABC59, Concentration 49.95 uM, Number of replicates 2.0, Standard deviation 1.6258787445174738 %) 3.41%; (PRVABC59, Concentration 99.9 uM, Number of replicates 2.0, Standard deviation 1.31977157857946 %) 10.8%.

As to `Cc1cc(CO)c2cccc(NC(=O)C3CNC3)c2n1`, the inhibition (PRVABC59, Concentration 99.9 uM, Number of replicates 2.0, Standard deviation 0.20878200053144555 %) is -2.49%.

`Cc1cc(CO)c2cccc(NC(=O)CNC3CC3)c2n1`: the inhibition came out at 17.8% (PRVABC59, Concentration 49.95 uM, Number of replicates 2.0, Standard deviation 1.7513317050958486 %) and 28.9% (PRVABC59, Concentration 99.9 uM, Number of replicates 2.0, Standard deviation 1.7111876748261923 %).

Take `Cc1cc(CO)c2cccc(NC(=O)C3CCN(C)CC3)c2n1`: the inhibition reads like this: (PRVABC59, Concentration 49.95 uM, Number of replicates 2.0, Standard deviation 2.9039680698338874 %) 1.89%; (PRVABC59, Concentration 99.9 uM, Number of replicates 2.0, Standard deviation 2.0814932575907883 %) 29.5%.

For the compound `Cc1cc(CO)c2cccc(NC(=O)C3CCC(N)CC3)c2n1` (stereo not drawn), the inhibition by setting is: (PRVABC59, Concentration 49.95 uM, Number of replicates 2.0, Standard deviation 0.4998117214705663 %) 93.2%; (PRVABC59, Concentration 99.9 uM, Number of replicates 2.0, Standard deviation 0.37327676699721984 %) 95.4%.

On to `Cc1cc(CO)c2cccc(NC(=O)C3CCC(CN)CC3)c2n1` (stereo not drawn), for which the inhibition by setting is: (PRVABC59, Concentration 49.95 uM, Number of replicates 2.0, Standard deviation 1.4301713707436838 %) 93.7%; (PRVABC59, Concentration 99.9 uM, Number of replicates 2.0, Standard deviation 0.5018131910126516 %) 92.3%.

Regarding `Cc1cc(CO)c2cccc(NC(=O)[C@@H]3C[C@@H](O)CN3)c2n1`, the inhibition (PRVABC59, Concentration 49.95 uM, Number of replicates 2.0, Standard deviation 2.1728568355691875 %) turned out to be 17% and the inhibition (PRVABC59, Concentration 99.9 uM, Number of replicates 2.0, Standard deviation 5.153634365263829 %) is 23.7%.

On to `Cc1cc(CO)c2cccc(CC(=O)N3CCC(CN)CC3)c2n1`, for which the inhibition runs as follows: (PRVABC59, Concentration 49.95 uM, Number of replicates 2.0, Standard deviation 0.5547725606279245 %) 25.3%; (PRVABC59, Concentration 99.9 uM, Number of replicates 2.0, Standard deviation 0.00508999060096365 %) 39.1%.

Usually inhibition stands for the relative decrease from the control value, in per cent.

(Values after ChEMBL document CHEMBL5606458, “ASAP - ZIKV NS2B-NS3 protease fluorescence single point” (2024).)
